Measured values: PubChem BioAssay
Active and inactive are the calls of the source. Unless noted, no rule for the calls is given here.

What was measured:
[1] = resazurin metabolic signal in HepG2 cells – cell-based, resazurin fluorescence, 24 h, PK04 Diversity Set, profiling panel (AID 1172); settings: HepG2 viability, higher = more signal; also: test concentration not given here
[2] = budding yeast growth changes without added modifier – OD600, strain BY4716, 24 h, basal condition, primary screen (AID 1173); settings: S. cerevisiae BY4716 growth, OD600, 24 h; higher = more signal, called active from +8 up or from −8 down
[3] = viability profiling in MM1S myeloma cells – cell-based, resazurin fluorescence, basal, 24 h, PK04 Diversity Set, profiling panel (AID 1174); settings: higher = more signal, called active from +8 up or from −8 down;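 also: MM1S multiple myeloma cell line; test concentration not given here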
[4] = target: Dihydroorotate dehydrogenase (quinone), mitochondrial (Plasmodium falciparum (isolate 3D7)) (UniProt Q08210); test: inhibition of P. falciparum DHODH – biochemical, C-terminal His tag, absorbance 600 nm, primary screen (AID 1175); settings: PfDHODH enzyme, DCIP absorbance 600 nm; higher = more signal, called active from +8 up or from −8 down;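 also: recombinant parasite enzyme with a five histidine tag at its C terminus; test concentration not given here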
Dihydroorotate dehydrogenase (quinone), mitochondrial (Plasmodium falciparum (isolate 3D7)), sequence (Q08210 whole entry, looked up): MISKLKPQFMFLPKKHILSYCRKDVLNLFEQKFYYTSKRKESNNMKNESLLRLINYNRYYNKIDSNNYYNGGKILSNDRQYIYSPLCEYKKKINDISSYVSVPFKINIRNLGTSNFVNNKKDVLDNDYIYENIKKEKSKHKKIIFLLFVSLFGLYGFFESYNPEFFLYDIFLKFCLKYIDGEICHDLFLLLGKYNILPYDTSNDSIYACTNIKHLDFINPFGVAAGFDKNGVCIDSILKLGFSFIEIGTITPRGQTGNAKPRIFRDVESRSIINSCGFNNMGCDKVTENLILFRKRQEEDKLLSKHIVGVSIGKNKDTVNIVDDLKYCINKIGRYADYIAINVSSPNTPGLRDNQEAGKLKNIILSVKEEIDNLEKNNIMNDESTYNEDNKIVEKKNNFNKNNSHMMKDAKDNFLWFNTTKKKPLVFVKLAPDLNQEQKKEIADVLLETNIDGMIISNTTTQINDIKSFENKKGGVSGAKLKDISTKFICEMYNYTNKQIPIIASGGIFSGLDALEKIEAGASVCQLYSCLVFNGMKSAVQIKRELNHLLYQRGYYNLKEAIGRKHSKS

[5] = inhibition of PAO1 biofilm formation – strain PAO1, LB-PBS medium, absorbance 600 nm, primary screen (AID 1176); also: test concentration not given here; settings: P. aeruginosa PAO1 growth/biofilm, A600, 12 h; higher = more signal
[6] = growth modulation of vineyard yeast isolate – strain RM11-1a, OD600, basal, 24 h, primary screen (AID 1177);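 also: cultures grown under basal conditions with no added stressor; test concentration not given here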; settings: S. cerevisiae RM11-1a growth, OD600, 24 h; higher = more signal, called active from +8 up or from −8 down
[7] = growth of efflux-deficient E. coli DRC39 – strain DRC39, OD650, 24 h, E. coli filamentation inducers, primary screen (AID 1178);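 also: growth measured as culture turbidity by optical density at 650 nm; test concentration not given here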; settings: E. coli DRC39 acrAB, higher = more signal, called active from +8 up or from −8 down
[8] = growth of efflux-deficient E. coli DRC39 – strain DRC39, OD650, 48 h, E. coli filamentation inducers, primary screen (AID 1179);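 also: screen aims at cell division blockers that make cells filament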; settings: E. coli DRC39 delta-acrAB growth, higher = more signal, called active from +8 up or from −8 down
[9] = viability profiling in RPMI8226 myeloma cells – cell-based, resazurin fluorescence, basal, 24 h, PK04 Diversity Set, profiling panel (AID 1180); settings: higher = more signal;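 also: RPMI8826 multiple myeloma cell line at 5000 cells per well; test concentration not given here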
[10] = target: E3 ubiquitin-protein ligase XIAP (Homo sapiens) (UniProt P98170); test: small molecules binding XIAP protein – biophysical, small-molecule microarray, fluorescence 635 nm, primary screen (AID 1181); settings: higher = more signal;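 also: score merges 667 nm emission and signal to noise over triplicate slides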
E3 ubiquitin-protein ligase XIAP (Homo sapiens), sequence (P98170 whole entry, looked up): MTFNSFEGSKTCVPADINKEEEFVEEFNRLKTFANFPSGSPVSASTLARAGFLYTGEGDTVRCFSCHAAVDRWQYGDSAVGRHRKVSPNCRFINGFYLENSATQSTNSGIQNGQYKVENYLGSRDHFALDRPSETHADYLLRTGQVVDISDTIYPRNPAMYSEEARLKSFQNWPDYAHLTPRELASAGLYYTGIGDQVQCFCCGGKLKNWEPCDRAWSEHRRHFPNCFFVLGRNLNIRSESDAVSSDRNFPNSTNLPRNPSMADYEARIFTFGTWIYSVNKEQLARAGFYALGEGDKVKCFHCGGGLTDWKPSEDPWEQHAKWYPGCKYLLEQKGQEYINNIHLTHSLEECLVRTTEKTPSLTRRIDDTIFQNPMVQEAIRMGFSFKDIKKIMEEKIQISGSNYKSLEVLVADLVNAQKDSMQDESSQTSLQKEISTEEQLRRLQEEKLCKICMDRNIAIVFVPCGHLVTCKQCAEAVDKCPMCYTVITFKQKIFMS

Structure (SMILES) | z-score [1] | z-score [2] | z-score [3] | composite z-score [4] | z-score [5] | z-score [6] | z-score [7] | z-score [8] | z-score [9] | composite z-score [10]
COCCOC(=O)N1C(=O)[C@@]2(c3cc(C#Cc4ccc(OC)cc4)ccc31)[C@H](c1ccc(O)cc1)N1[C@H](c3ccccc3)[C@H](c3ccccc3)OC(=O)[C@H]1[C@@H]2C(=O)NC[C@H](O)c1ccccc1 | -0.372 | 0.895 (inactive) | -0.5 (inactive) | 1.49 (inactive) | 0.429 (inactive) | 0.95 (inactive) | 0.351 (inactive) | -0.206 (inactive) | -0.573 | -0.296
O=C1NC(=O)C2C1C=CC(C(O)Cc1ccccc1)N2Nc1ccc(Cl)cc1Cl (stereo not given) | -0.985 | -7.58 (inactive) | -1.56 (inactive) | -0.276 (inactive) | 0.53 (inactive) | 0.181 (inactive) | -0.655 (inactive) | -0.603 (inactive) | -1.04 | 0.13
O=C(O)[C@@]1(CCS(=O)(=O)c2ccccc2)COC(c2ccc(OCCCO)cc2)=N1 | 0.444 | 0.0291 (inactive) | -0.21 (inactive) | 0.0614 (inactive) | -0.347 (inactive) | -0.197 (inactive) | -0.43 (inactive) | -0.216 (inactive) | 0.0149 | 0.0767
CC(C)(C)OC(=O)CC[C@@]1(C(=O)NCC(O)CO)N=C(c2ccc(OCCCO)cc2)O[C@@H]1c1ccccc1N=[N+]=[N-] (stereo not given in full) | 0.486 | -0.69 (inactive) | -1.26 (inactive) | 0.536 (inactive) | -0.127 (inactive) | 0.151 (inactive) | 0.4 (inactive) | 1.65 (inactive) | 0.576 | 0.201
CCOC(=O)C1=CCC(c2ccccc2)N(S(=O)(=O)CC[Si](C)(C)C)C1 (stereo not given) | 1.17 | -1.48 (inactive) | 0.406 (inactive) | 0.49 (inactive) | -0.461 (inactive) | -0.0286 (inactive) | -0.117 (inactive) | 1.05 (inactive) | 0.681 | -0.192
C#CCN(CC1=CCCCC1)[C@H](c1ccccc1Br)[C@@H](O)Cc1ccccc1 | 1.47 | -2.52 (inactive) | 1.05 (inactive) | 0.0019 (inactive) | 0.236 (inactive) | 0.404 (inactive) | 0.657 (inactive) | 0.406 (inactive) | -0.486 | -0.209
O=C1[C@H]2C=C(Br)[C@H](C[C@@H]2c2ccccc2)[C@@]12CO2 | -0.25 | -7.98 (inactive) | -0.727 (inactive) | 0.402 (inactive) | -0.14 (inactive) | -0.13 (inactive) | -1.29 (inactive) | -1.58 (inactive) | -0.579 | -0.228
CCOC(=O)C[C@H]1[C@H](OC(=O)c2cc3ccccc3oc2=O)[C@@H](NC(=O)Cc2ccc(OC)cc2)c2cc(OCCCO)ccc2N1C(=O)c1ccccc1 | -1.1 | -2.06 (inactive) | -0.218 (inactive) | -2.42 (inactive) | -0.329 (inactive) | 0.0296 (inactive) | -0.682 (inactive) | -0.784 (inactive) | -1.22 | 0.0997
CN(C)C(=O)[C@@]1(Cc2ccccc2CN=[N+]=[N-])N=C(c2ccc(OCCCO)cc2)O[C@H]1c1ccccc1 | 0.0128 | 1.11 (inactive) | -1.82 (inactive) | 1.12 (inactive) | 0.41 (inactive) | 1.39 (inactive) | 0.316 (inactive) | 0.0743 (inactive) | -3.38 | -0.0118
CN1C(=O)[C@]2(Cc3ccccc3)N=C(c3ccc(OCCCO)cc3)O[C@@H]2c2ccccc21 | -0.635 | -1.79 (inactive) | -2.57 (inactive) | 0.539 (inactive) | 0.814 (inactive) | 1.13 (inactive) | 0.757 (inactive) | 0.0422 (inactive) | -2.41 | 0.0617
CCOC(=O)C[C@H]1[C@H](OC(=O)Cc2ccc3c(c2)OCO3)[C@@H](NC(=O)c2ccc(-c3ccccc3)cc2)c2cc(OCCCO)ccc2N1C(=O)c1ccc2ccccc2n1 | 0.138 | -2.85 (inactive) | 0.878 (inactive) | -2.91 (inactive) | -0.906 (inactive) | -1.63 (inactive) | 1.26 (inactive) | 0.455 (inactive) | 0.356 | -0.102
COCCOC(=O)N1C(=O)[C@@]2(c3cc(C#CC4=CCCCC4)ccc31)[C@H](C(N)=O)[C@H]1C(=O)O[C@H](c3ccccc3)[C@H](c3ccccc3)N1[C@@H]2c1ccc(OCCO)cc1 | -0.746 | 1.04 (inactive) | -1.95 (inactive) | 0.948 (inactive) | 1.67 (inactive) | 2.53 (inactive) | 0.0123 (inactive) | 0.505 (inactive) | -3.18 | -0.102
C=CCOC(=O)[C@@H]1[C@H]2C(=O)O[C@H](c3ccccc3)[C@H](c3ccccc3)N2[C@H](c2ccc(OCCOC(=O)[C@@H]3C[C@@H]4C(=O)N[C@@H](CCCCN(C)C)C(=O)N4[C@@H]3c3ccc(O)cc3)cc2)[C@@]12C(=O)Nc1ccc(I)cc12 | 0.883 | -0.955 (inactive) | -0.078 (inactive) | -0.262 (inactive) | 0.531 (inactive) | 1.65 (inactive) | -0.821 (inactive) | 0.0885 (inactive) | -0.153 | -0.157
C[C@@H]1ON(c2cccc(C(=O)OC(C)(C)C)c2)[C@H](c2ccc(Br)cc2)[C@H]1C(=O)N1C(=O)OC[C@H]1Cc1ccccc1 | 0.0192 | 0.724 (inactive) | 0.433 (inactive) | 1.17 (inactive) | -0.295 (inactive) | 0.872 (inactive) | -0.741 (inactive) | -0.472 (inactive) | 1.25 | 0.127
CC[C@@H]1C=C(C(=O)O)[C@H](c2ccco2)N1S(=O)(=O)c1ccc(C)cc1 | -0.456 | 0.538 (inactive) | -0.283 (inactive) | 0.267 (inactive) | 0.449 (inactive) | -0.0109 (inactive) | -0.721 (inactive) | 0.34 (inactive) | -0.88 | 0.124
COC(=O)c1c(CC[C@@H](CO)NC(=O)N[C@H](Cn2cc(Cc3ccccc3)nn2)C(C)C)oc(C(C)=O)c1C(=O)OC | -0.61 | -1.64 (inactive) | -0.0537 (inactive) | -3.09 (inactive) | 0.656 (inactive) | -0.705 (inactive) | 1.58 (inactive) | 0.582 (inactive) | -0.193 | -0.121
COc1cc2c(cc1OC)CN(C(=O)[C@H]1[C@@H]3C(=O)O[C@@H](c4ccccc4)[C@@H](c4ccccc4)N3[C@@H](c3ccc(O)cc3)[C@]13C(=O)Nc1ccc(C#CC4=CCCCC4)cc13)CC2 | -0.436 | -1.16 (inactive) | -0.16 (inactive) | -1.05 (inactive) | 1.08 (inactive) | 0.449 (inactive) | -0.222 (inactive) | -0.273 (inactive) | 0.916 | -0.359
[N-]=[N+]=NCc1ccccc1C[C@@]1(C(=O)NCC(O)CO)N=C(c2ccc(OCCCO)cc2)O[C@@H]1c1ccccc1N=[N+]=[N-] (stereo not given in full) | -2.35 | -0.927 (inactive) | -2.87 (inactive) | 2.22 (inactive) | 1.35 (inactive) | 0.977 (inactive) | 0.707 (inactive) | -0.506 (inactive) | -2.85 | 0.1
COc1ccc(NN2C(C(O)c3ccc([N+](=O)[O-])cc3)C=CC3C(=O)N(C4CCCCC4)C(=O)C32)cc1 (stereo not given) | 0.755 | 0.136 (inactive) | 0.0225 (inactive) | -0.238 (inactive) | 0.67 (inactive) | 0.388 (inactive) | -0.637 (inactive) | 0.523 (inactive) | 0.907 | 0.209
COc1ccc(COC2OC[C@]3(C)[C@H]4C5=C(CN3C(=O)OC(C)(C)C)[C@H](C)C(CO)C(CO)C5CC[C@@H]24)cc1 (stereo not given in full) | -0.987 | 0.455 (inactive) | -2.38 (inactive) | -0.124 (inactive) | 1.03 (inactive) | 0.903 (inactive) | -0.806 (inactive) | -1.6 (inactive) | -1.19 | -0.02
COC(=O)[C@@]1(Cc2ccc(OC)cc2)[C@H]2c3cc(C(=O)N(C)C)n(Cc4cccc5ccccc45)c3C[C@H]2CN1C(=O)c1ccccc1 | -1.75 | 0.897 (inactive) | -2.01 (inactive) | -3.49 (inactive) | 2.31 (inactive) | 0.872 (inactive) | -0.353 (inactive) | -0.999 (inactive) | -2.66 | 0.101
COc1ccc([C@H]2OC[C@@H]3CC4(CC=CC4)C(=O)N32)cc1 | -0.876 | -0.897 (inactive) | 0.305 (inactive) | -0.177 (inactive) | -0.0634 (inactive) | 0.504 (inactive) | -0.632 (inactive) | -0.688 (inactive) | 0.012 | -0.0118
C=CCOC(=O)[C@H]1[C@@H]2C(=O)O[C@@H](c3ccccc3)[C@@H](c3ccccc3)N2[C@@H](c2ccc(OCCOC(=O)[C@H]3C[C@H]4C(=O)N5CCC[C@H]5C(=O)N4[C@H]3c3ccc(O)cc3)cc2)[C@]12C(=O)Nc1ccc(I)cc12 | -0.495 | -1.03 (inactive) | -0.941 (inactive) | -1.73 (inactive) | 2.43 (inactive) | -0.632 (inactive) | -0.651 (inactive) | -1.05 (inactive) | -0.215 | 2.8
